In ChEMBL document CHEMBL3988442, “University of Dundee, Small-Polar-MMV Screening Library” (2021):
For some of these results: Entries with a potency or affinity are not part of this list.

Legend:
Parameters in all cases: scale not given: direction of the effect not stated beside the values
[1] = target: Protein translocase subunit SecA (Escherichia coli (strain K12)) (UniProt P10408); experiment: Assay to Identify E. coli SecA ATPase Inhibitors; assay type: functional; conditions: 30 µM
[2] = target: T1, Ubiquitin-activating enzyme e1, putative (Leishmania donovani (strain BPK282A1)) (UniProt E9BSI1); experiment: Leishmania donovani Ubiquitin Activating Enzyme (LdE1); assay type: functional; conditions: 30 µM
T1 sequence (whole entry): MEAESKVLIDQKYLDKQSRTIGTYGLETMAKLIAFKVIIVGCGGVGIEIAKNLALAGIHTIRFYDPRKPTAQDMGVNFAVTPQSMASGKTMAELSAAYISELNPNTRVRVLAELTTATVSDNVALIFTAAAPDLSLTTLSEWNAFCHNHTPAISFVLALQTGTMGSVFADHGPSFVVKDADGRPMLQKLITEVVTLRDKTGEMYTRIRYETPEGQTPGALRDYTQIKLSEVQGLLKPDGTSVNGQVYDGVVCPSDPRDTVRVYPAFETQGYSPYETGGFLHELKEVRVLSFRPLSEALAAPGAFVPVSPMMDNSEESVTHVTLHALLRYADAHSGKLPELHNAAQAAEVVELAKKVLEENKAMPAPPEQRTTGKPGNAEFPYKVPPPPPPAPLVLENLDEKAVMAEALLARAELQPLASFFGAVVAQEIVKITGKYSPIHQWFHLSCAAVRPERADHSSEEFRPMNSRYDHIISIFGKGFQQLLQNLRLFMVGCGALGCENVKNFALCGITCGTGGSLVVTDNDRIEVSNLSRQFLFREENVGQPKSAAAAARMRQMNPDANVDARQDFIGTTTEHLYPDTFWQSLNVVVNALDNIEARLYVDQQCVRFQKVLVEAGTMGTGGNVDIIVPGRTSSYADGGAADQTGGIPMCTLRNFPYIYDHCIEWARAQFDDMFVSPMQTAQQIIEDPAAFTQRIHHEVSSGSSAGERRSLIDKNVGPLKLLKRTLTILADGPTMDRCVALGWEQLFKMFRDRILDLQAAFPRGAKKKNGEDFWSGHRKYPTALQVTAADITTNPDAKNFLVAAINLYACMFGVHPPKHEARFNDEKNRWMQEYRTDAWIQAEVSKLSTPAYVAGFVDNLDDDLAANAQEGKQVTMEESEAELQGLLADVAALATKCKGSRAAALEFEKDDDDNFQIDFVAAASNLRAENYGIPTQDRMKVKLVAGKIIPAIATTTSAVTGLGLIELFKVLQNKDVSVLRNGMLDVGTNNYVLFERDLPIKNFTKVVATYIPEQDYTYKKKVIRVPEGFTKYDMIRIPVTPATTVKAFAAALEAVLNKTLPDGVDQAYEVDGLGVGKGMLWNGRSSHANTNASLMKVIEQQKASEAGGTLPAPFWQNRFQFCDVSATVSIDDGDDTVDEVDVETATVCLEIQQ

[3] = target: AMP-activated protein kinase, AMPK (Homo sapiens) (UniProt P54646+O43741+P54619+Q9UGJ0+Q9Y478+Q13131+Q9UGI9); experiment: AMP-dependent Kinase enzyme assay. An in vitro enzyme assay that detects ADP turnover that is directly proportional to AMPK activity. This uses naive AMPK that is activated during the assay with MK-8722; assay type: functional; conditions: 30 µM
[4] = target: Sialic acid-binding Ig-like lectin 9 (Homo sapiens) (UniProt Q9Y336); experiment: Hs-Siglec9 ALPHAscreen SOP 20170721; conditions: 10 µM
Trypanosoma cruzi = experiment: Trypanosoma cruzi phosphomannomutase and mannose-1-phosphate guanylyltransferase assay; assay type: functional; conditions: 10 µM
[5] = target: T2, Arginase-2, mitochondrial (Homo sapiens) (UniProt P78540); experiment: in vitro enzyme assay to detect the production of urea directly proportional to the activity of Arginase II; assay type: functional; conditions: 33.3 µM; note: in the data most compounds retested in dose-response had high values
T2 sequence (whole entry): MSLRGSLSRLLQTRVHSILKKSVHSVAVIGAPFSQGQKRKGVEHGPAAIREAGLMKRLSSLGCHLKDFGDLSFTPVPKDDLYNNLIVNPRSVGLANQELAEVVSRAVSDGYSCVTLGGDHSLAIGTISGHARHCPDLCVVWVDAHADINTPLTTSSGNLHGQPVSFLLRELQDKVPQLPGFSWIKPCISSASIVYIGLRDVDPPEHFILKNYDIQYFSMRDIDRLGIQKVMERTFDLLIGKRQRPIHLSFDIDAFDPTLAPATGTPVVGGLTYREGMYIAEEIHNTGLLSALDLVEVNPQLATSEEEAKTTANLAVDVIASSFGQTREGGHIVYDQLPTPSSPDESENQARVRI

[6] = target: T3, Proteasome subunit beta (Trypanosoma cruzi) (UniProt O96673); experiment: Trypanosoma cruzi proteasome chymotrypsin-like activity (TcProtChymo) assay.; note: in the data most compounds retested in dose-response had high values; assay type: functional; conditions: 9.37 µM
T3 sequence (whole entry): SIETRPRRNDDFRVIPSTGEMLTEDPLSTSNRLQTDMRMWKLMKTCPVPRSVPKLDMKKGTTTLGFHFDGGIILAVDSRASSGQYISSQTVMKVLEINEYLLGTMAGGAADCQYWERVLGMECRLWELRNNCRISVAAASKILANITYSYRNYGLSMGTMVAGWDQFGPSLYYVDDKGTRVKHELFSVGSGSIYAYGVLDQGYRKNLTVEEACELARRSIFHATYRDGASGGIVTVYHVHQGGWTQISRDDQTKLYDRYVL

Homo sapiens = species: Homo sapiens; experiment: To identify inhibition of the IFN signalling (Jak-Stat) pathway via expression of an eGFP reporter gene under the control of an IFN-stimulated response element (ISRE) containing MxA promoter.; assay type: functional; conditions: 30 µM
[7] = target: T4, Tyrosyl-tRNA synthetase, putative (Trypanosoma cruzi (strain CL Brener)) (UniProt Q4DSP6); experiment: Trypanosoma cruzi tyrosyl tRNA synthetase (TcYRS) _High Tyrosine SOP; assay type: functional; conditions: 30 µM; note: in the data most compounds retested in dose-response had high values
T4 sequence (whole entry): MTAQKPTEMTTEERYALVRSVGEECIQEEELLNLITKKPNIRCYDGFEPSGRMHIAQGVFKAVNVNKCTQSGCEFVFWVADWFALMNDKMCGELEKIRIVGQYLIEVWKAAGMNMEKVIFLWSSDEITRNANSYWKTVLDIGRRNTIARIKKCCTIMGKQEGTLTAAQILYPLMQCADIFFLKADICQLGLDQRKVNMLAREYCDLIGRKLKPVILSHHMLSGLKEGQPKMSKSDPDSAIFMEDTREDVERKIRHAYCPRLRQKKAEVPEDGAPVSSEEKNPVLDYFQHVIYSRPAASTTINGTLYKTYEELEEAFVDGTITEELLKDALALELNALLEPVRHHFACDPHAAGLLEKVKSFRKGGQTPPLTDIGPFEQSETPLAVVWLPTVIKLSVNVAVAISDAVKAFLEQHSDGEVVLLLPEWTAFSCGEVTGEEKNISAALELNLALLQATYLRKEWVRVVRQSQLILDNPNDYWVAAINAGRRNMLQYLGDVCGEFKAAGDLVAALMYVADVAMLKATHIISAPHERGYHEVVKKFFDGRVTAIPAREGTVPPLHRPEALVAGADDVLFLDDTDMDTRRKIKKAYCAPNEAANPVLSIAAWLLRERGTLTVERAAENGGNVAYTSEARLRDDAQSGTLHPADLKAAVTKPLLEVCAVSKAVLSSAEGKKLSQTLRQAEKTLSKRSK

[8] = target: T4, Tyrosyl-tRNA synthetase, putative (Trypanosoma cruzi (strain CL Brener)); experiment: Trypanosoma cruzi tyrosyl tRNA synthetase (TcYRS) SOP; assay type: functional; conditions: 30 µM
[9] = target: Chromo domain-containing protein 1 (Saccharomyces cerevisiae (strain ATCC 204508 / S288c) (Baker's yeast)) (UniProt P32657); experiment: ScCHD-1 Enzyme Inhibition Assay; assay type: functional; conditions: 30 µM; note: in the data most compounds retested in dose-response had high values
Sequence of Chromo domain-containing protein 1 (Saccharomyces cerevisiae (strain ATCC 204508 / S288c) (Baker's yeast)) (P32657 whole entry, the tested form may be a part): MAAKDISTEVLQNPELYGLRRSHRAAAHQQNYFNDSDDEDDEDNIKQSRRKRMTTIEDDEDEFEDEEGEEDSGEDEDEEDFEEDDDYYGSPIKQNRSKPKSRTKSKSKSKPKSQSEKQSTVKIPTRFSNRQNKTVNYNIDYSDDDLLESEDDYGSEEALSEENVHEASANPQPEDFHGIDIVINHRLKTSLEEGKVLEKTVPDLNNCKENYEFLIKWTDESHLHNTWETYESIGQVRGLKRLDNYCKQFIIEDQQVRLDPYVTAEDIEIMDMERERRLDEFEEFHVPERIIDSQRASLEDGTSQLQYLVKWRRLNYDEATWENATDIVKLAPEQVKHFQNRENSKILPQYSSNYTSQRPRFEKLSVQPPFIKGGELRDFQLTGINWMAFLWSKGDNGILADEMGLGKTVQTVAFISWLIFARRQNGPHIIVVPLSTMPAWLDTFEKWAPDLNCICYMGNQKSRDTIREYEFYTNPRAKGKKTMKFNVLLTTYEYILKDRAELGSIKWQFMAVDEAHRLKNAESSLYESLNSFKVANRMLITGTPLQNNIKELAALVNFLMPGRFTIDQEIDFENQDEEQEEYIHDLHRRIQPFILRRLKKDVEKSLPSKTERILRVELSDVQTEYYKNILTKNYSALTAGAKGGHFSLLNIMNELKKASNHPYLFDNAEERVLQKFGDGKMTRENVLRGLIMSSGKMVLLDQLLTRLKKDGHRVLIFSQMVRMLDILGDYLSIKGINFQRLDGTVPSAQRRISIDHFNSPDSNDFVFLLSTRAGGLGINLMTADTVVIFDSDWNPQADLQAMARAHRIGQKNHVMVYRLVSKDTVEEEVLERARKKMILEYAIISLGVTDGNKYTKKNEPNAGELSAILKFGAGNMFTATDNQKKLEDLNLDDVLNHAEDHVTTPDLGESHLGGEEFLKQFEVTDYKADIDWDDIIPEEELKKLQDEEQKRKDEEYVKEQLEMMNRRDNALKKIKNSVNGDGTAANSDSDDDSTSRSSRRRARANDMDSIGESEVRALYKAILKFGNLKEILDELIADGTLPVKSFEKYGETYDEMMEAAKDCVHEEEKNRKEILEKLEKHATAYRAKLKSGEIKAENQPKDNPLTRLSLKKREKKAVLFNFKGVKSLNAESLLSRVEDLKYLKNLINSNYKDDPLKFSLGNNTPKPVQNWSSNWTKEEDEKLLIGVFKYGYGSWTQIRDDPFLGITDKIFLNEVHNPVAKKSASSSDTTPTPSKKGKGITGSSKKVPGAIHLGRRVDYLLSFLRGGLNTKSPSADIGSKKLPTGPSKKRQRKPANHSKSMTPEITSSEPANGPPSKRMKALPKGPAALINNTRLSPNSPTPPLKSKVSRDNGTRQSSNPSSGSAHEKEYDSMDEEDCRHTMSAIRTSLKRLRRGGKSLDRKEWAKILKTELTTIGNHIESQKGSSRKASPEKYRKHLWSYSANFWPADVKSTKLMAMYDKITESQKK

Sequence of Sialic acid-binding Ig-like lectin 9 (Homo sapiens) (Q9Y336 whole entry): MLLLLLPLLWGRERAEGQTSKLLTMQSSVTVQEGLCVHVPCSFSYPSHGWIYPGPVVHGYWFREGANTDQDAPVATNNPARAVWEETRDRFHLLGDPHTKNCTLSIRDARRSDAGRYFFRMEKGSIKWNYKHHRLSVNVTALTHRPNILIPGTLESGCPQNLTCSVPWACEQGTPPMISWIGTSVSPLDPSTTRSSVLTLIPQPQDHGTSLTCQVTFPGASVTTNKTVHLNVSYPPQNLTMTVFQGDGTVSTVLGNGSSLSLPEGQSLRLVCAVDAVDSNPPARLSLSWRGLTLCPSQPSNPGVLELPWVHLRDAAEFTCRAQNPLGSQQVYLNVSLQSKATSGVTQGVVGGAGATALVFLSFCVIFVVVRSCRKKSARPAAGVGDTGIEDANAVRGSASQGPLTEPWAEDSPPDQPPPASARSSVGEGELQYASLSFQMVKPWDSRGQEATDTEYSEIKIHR
Sequence of Protein translocase subunit SecA (Escherichia coli (strain K12)) (P10408 whole entry): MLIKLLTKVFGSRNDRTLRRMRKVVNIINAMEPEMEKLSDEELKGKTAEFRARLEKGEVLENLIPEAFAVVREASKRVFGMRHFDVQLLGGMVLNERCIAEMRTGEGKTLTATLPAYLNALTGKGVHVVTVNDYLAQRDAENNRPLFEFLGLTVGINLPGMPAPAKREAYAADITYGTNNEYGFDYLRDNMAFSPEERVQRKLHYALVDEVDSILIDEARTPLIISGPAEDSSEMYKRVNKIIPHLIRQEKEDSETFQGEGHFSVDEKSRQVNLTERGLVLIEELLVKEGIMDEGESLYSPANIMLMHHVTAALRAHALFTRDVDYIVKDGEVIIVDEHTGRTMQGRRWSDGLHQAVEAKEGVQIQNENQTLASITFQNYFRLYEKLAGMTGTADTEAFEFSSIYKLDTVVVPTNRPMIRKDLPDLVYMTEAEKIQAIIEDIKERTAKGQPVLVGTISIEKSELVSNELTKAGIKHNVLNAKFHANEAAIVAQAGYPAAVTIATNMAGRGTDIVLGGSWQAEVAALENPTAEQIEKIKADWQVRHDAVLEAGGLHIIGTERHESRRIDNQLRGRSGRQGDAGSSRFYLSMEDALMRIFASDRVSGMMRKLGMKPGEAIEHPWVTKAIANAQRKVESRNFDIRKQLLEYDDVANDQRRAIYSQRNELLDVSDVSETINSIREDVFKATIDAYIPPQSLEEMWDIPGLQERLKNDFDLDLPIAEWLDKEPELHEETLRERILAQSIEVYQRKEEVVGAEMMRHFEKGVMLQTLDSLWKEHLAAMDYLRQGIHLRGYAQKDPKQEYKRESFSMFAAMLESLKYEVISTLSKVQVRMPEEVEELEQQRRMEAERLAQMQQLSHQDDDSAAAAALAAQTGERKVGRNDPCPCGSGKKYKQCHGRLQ

Row | Compound | Percent Effect [1] | Percent Effect [2] | Percent Effect [3] | Percent Effect [4] | Percent Effect (Trypanosoma cruzi) | Percent Effect [5] | Percent Effect [6] | Percent Effect (Homo sapiens) | Percent Effect [7] | Percent Effect [8] | Percent Effect [9]
1 | CC(=O)c1cccc(OCCCC(=O)N(C)CCc2ccncc2)c1 | -2.19% | 8.11% | -3.93% | 2.37% | 3.67% | -1.91% | 16.4% | 16.1% | 8.99% | 17.1% | -2.34%
2 | O=C(CN1CCC(c2ccnn2CCO)CC1)NCc1cccs1 | -3.33% | 15.2% | -3.55% | -6.32% | 1.23% | 1.52% | 2.87% | -10.7% | 8.37% | 24.1% | -5.84%
3 | CC(C)OCCOCc1cccc(NC(=O)NCc2ccncc2)c1 | 2.27% | 13% | -7.84% | -0.138% | -0.295% | -11% | 11.5% | 30.4% | 6.45% | 13.6% | -2.65%
4 | CC(O)CN1CCC(CNCc2cccc(Br)c2)CC1 (stereo not given) | -6.33% | 5.41% | -21.1% | 11.5% | -4.25% | -5.61% | -0.721% | 11.2% | 2.46% | -1.24% | 4.26%
5 | Cc1nc(N2CCN(C(=O)c3ccc(O)cc3)CC2)c2cnn(C)c2n1 | -0.631% | 0% | -5.77% | 5.23% | -2.74% | 1.6% | -2.88% | 15.3% | -2.46% | -6.17% | 0.501%
6 | Cc1ccc(-c2ncc(C(=O)NCCS(N)(=O)=O)s2)c(C)c1 | -7.16% | 5.41% | -2.36% | 0.84% | -5% | -3.61% | 9.55% | 21.4% | 0.493% | -1.24% | -4.18%
7 | CN(C)C(=O)c1cccc(NC(=O)N(CCO)Cc2ccsc2)c1 | -0.273% | 9.72% | -9.76% | 7.88% | 3.79% | 11% | 11.8% | -1.39% | 5.26% | 12.8% | -3.15%
8 | CCN1CCCC1CN(CCN(C)C)S(=O)(=O)c1cccc(C#N)c1 (stereo not given) | -5.4% | 13.7% | 3.08% | 5.43% | 6.27% | 4.09% | 8.16% | 0.578% | 4.3% | 10% | -4.67%
9 | CCn1nc(C)c2nc(C(C)C)nc(N3CCCCC3)c21 | -3.55% | 2.6% | 1.61% | 3.47% | -5.8% | -9.65% | 1.5% | 5.04% | 3.23% | 6.17% | -0.27%
10 | O=S1(=O)C[C@@H]2[C@H](C1)N(Cc1ncc[nH]1)CCN2CC1CC1 | -2.38% | 0% | -1.5% | -1.31% | -3.28% | 1.43% | 3.45% | 1.15% | 5.82% | 14.6% | -2.92%
11 | Cc1ncc2c(n1)CN(Cc1noc(C3CC3)n1)CC2 | -6.18% | 15.6% | -33.1% | 11.6% | 5.43% | 2.85% | 8.11% | 2.58% | 6.8% | 19.5% | -13.7%
12 | Fc1cnc(N2CCn3cc(CNc4ccccn4)nc3C2)nc1 | 0.222% | -2.67% | 7.82% | 16.2% | -0.193% | -56.1% | 3.76% | 7.84% | -1.04% | -5% | -2.56%
13 | COC(C(=O)N1CCCN(Cc2cscn2)CC1)c1ccccc1 (stereo not given) | -0.131% | 21.1% | -3.46% | -3.88% | 4.89% | -5.36% | 23.2% | 6.84% | 5.39% | 24.4% | -9.91%
14 | CSCc1cccc(S(=O)(=O)NCCCN2CCOCC2)c1 | -6.05% | 5.2% | 1.35% | 8.61% | 3.64% | -6.9% | 3.33% | -22.2% | 4.3% | 11.1% | -3.9%
15 | COc1ccc2cc(C3CN(C(=O)C4CCOCC4)CCO3)ccc2c1 (stereo not given) | -3.12% | 2.7% | 1.82% | 0.48% | 1.93% | 2.38% | 9.31% | -4.85% | 4.76% | 12.2% | -2.89%
16 | CCc1cc(NC2CCN(S(C)(=O)=O)CC2)n2nc(C)c(C)c2n1 | 0.159% | 4.17% | 4.89% | -1.11% | -4.37% | -2.21% | 22.6% | 5.75% | -10.5% | 2.56% | -1.42%
17 | CCn1nc(CC(C)C)cc1C(=O)NCCn1cccc1 | -6.33% | -1.39% | 1.75% | 1.17% | -3.01% | -3.09% | 11.6% | -24.3% | 0% | -2.56% | 1.57%
18 | CCOc1ccc(CC(=O)N2CCN(c3nccn3C)CC2)cc1 | -0.699% | 13% | 1.57% | 3.44% | -5.62% | -7.1% | 18.6% | 9.26% | 4.23% | 14.1% | -6.41%
19 | Cn1cc(-c2csc(N3CCN(C(=O)OC(C)(C)C)CC3)n2)cn1 | -0.688% | 4.17% | -13.6% | 7.74% | 1.85% | 30.5% | 8.42% | 57.3% | 10.5% | 12.8% | -1.57%
20 | O=C(NCC(=O)N1CCCCC1)c1ccc(Cl)cc1I | -0.681% | 5.41% | -6.27% | 3.75% | 8.49% | 0% | 10.5% | 13.7% | 2.65% | 12.2% | -1.27%
